Data from the supplement of paper PMC4466140.

Key:
Experiment in all cases: SPOT peptide array binding signal intensity (averaged, normalized) (arbitrary units (background-subtracted, floor 0; scale differs between SH3 domains)); higher = stronger binding of the SH3 domain to the peptide
AgAbp1 = biological target: AgAbp1
Experimental: (§1)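 GST-tagged SH3 domains from S. cerevisiae (Sc), A. gossypii (Ag), C. albicans (Ca) and S. pombe (Sp) were incubated at 10 ug/ml overnight at 4 C on cellulose SPOT membranes carrying 292 synthetic 15-mer peptides mined from the S. cerevisiae proteome (cysteines replaced by serines). Binding was detected with anti-GST antibody, HRP secondary and chemiluminescence, quantified with Genespotter, and reported as normalized spot intensities averaged over biological replicates.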

AgBbc1 = biological target: AgBbc1
Experimental: as §1

AgBem1-D1 = biological target: AgBem1-D1
Experimental: as §1

AgBzz1-D1 = biological target: AgBzz1-D1
Experimental: as §1

AgBzz1-D2 = biological target: AgBzz1-D2
Experimental: as §1

AgCyk3 = biological target: AgCyk3
Experimental: as §1

AgFus1 = biological target: AgFus1
Experimental: as §1

AgHof1 = biological target: AgHof1
Experimental: as §1

AgHse1 = biological target: AgHse1
Experimental: as §1

AgLsb1 = biological target: AgLsb1
Experimental: as §1

AgLsb4 = biological target: AgLsb4
Experimental: as §1

AgMyo5 = biological target: AgMyo5
Experimental: as §1

AgNbp2 = biological target: AgNbp2
Experimental: as §1

AgRvs167 = biological target: AgRvs167
Experimental: as §1

AgSho1 = biological target: AgSho1
Experimental: as §1

AgSla1-D1-D2 = biological target: AgSla1-D1-D2
Experimental: as §1

AgSla1-D3 = biological target: AgSla1-D3
Experimental: as §1

CaAbp1-D1 = biological target: CaAbp1-D1
Experimental: as §1

CaAbp1-D2 = biological target: CaAbp1-D2
Experimental: as §1

CaBbc1 = biological target: CaBbc1
Experimental: as §1

CaBem1-D1 = biological target: CaBem1-D1
Experimental: as §1

CaBzz1-D1 = biological target: CaBzz1-D1
Experimental: as §1

CaBzz1-D2 = biological target: CaBzz1-D2
Experimental: as §1

CaCyk3 = biological target: CaCyk3
Experimental: as §1

CaFus1 = biological target: CaFus1
Experimental: as §1

CaHof1 = biological target: CaHof1
Experimental: as §1

CaHse1 = biological target: CaHse1
Experimental: as §1

CaLsb1 = biological target: CaLsb1
Experimental: as §1

CaLsb4 = biological target: CaLsb4
Experimental: as §1

CaMyo5 = biological target: CaMyo5
Experimental: as §1

CaNbp2 = biological target: CaNbp2
Experimental: as §1

CaRvs167 = biological target: CaRvs167
Experimental: as §1

CaRvs167-3 = biological target: CaRvs167-3
Experimental: as §1

CaSho1 = biological target: CaSho1
Experimental: as §1

CaSla1-D1-D2 = biological target: CaSla1-D1-D2
Experimental: as §1

CaSla1-D3 = biological target: CaSla1-D3
Experimental: as §1

ScAbp1 = biological target: ScAbp1
Experimental: as §1

ScBbc1 = biological target: ScBbc1
Experimental: as §1

ScBem1-D1 = biological target: ScBem1-D1
Experimental: as §1

ScBzz1-D1 = biological target: ScBzz1-D1
Experimental: as §1

ScBzz1-D2 = biological target: ScBzz1-D2
Experimental: as §1

ScCyk3 = biological target: ScCyk3
Experimental: as §1

ScFus1 = biological target: ScFus1
Experimental: as §1

ScHof1 = biological target: ScHof1
Experimental: as §1

ScHse1 = biological target: ScHse1
Experimental: as §1

ScLsb1 = biological target: ScLsb1
Experimental: as §1

ScLsb2 = biological target: ScLsb2
Experimental: as §1

ScLsb3 = biological target: ScLsb3
Experimental: as §1

ScLsb4 = biological target: ScLsb4
Experimental: as §1

ScMyo3 = biological target: ScMyo3
Experimental: as §1

ScMyo5 = biological target: ScMyo5
Experimental: as §1

ScNbp2 = biological target: ScNbp2
Experimental: as §1

ScPex13 = biological target: ScPex13
Experimental: as §1

ScRvs167 = biological target: ScRvs167
Experimental: as §1

ScSho1 = biological target: ScSho1
Experimental: as §1

ScSla1-D1-D2 = biological target: ScSla1-D1-D2
Experimental: as §1

ScSla1-D3 = biological target: ScSla1-D3
Experimental: as §1

SpAbp1-D1 = biological target: SpAbp1-D1
Experimental: as §1

SpBbc1 = biological target: SpBbc1
Experimental: as §1

SpBzz1-D1 = biological target: SpBzz1-D1
Experimental: as §1

SpBzz1-D2 = biological target: SpBzz1-D2
Experimental: as §1

SpCyk3 = biological target: SpCyk3
Experimental: as §1

SpHof1 = biological target: SpHof1
Experimental: as §1

SpHof1-2 = biological target: SpHof1-2
Experimental: as §1

SpHof1-3 = biological target: SpHof1-3
Experimental: as §1

SpHse1 = biological target: SpHse1
Experimental: as §1

SpLsb1 = biological target: SpLsb1
Experimental: as §1

SpLsb4 = biological target: SpLsb4
Experimental: as §1

SpMyo1 = biological target: SpMyo1
Experimental: as §1

SpNbp2 = biological target: SpNbp2
Experimental: as §1

SpPex13 = biological target: SpPex13
Experimental: as §1

SpRvs167 = biological target: SpRvs167
Experimental: as §1

SpSla1-D1-D2 = biological target: SpSla1-D1-D2
Experimental: as §1

SpSla1-D3 = biological target: SpSla1-D3
Experimental: as §1

B1: unnamed (peptide)
chain: PKMLPIPSKPTLFDL
AgAbp1
  SPOT peptide array binding signal intensity: 47
AgBbc1
  SPOT peptide array binding signal intensity: 7.5
AgBem1-D1
  SPOT peptide array binding signal intensity: 490
AgBzz1-D1
  SPOT peptide array binding signal intensity: 24
AgBzz1-D2
  SPOT peptide array binding signal intensity: ≤ 0
AgCyk3
  SPOT peptide array binding signal intensity: ≤ 0
AgFus1
  SPOT peptide array binding signal intensity: 212
AgHof1
  SPOT peptide array binding signal intensity: 6
AgHse1
  SPOT peptide array binding signal intensity: 106
AgLsb1
  SPOT peptide array binding signal intensity: 2
AgLsb4
  SPOT peptide array binding signal intensity: 18.5
AgMyo5
  SPOT peptide array binding signal intensity: 3.25
AgNbp2
  SPOT peptide array binding signal intensity: 91
AgRvs167
  SPOT peptide array binding signal intensity: 3.33
AgSho1
  SPOT peptide array binding signal intensity: 776
AgSla1-D1-D2
  SPOT peptide array binding signal intensity: ≤ 0
AgSla1-D3
  SPOT peptide array binding signal intensity: 5.5
CaAbp1-D1
  SPOT peptide array binding signal intensity: 434
CaAbp1-D2
  SPOT peptide array binding signal intensity: 459
CaBbc1
  SPOT peptide array binding signal intensity: 38.8
CaBem1-D1
  SPOT peptide array binding signal intensity: 95
CaBzz1-D1
  SPOT peptide array binding signal intensity: 362
CaBzz1-D2
  SPOT peptide array binding signal intensity: 146
CaCyk3
  SPOT peptide array binding signal intensity: 7
CaFus1
  SPOT peptide array binding signal intensity: 852
CaHof1
  SPOT peptide array binding signal intensity: ≤ 0
CaHse1
  SPOT peptide array binding signal intensity: 79
CaLsb1
  SPOT peptide array binding signal intensity: 2
CaLsb4
  SPOT peptide array binding signal intensity: 209
CaMyo5
  SPOT peptide array binding signal intensity: 89.5

B2: unnamed (peptide)
chain: NNNKMRPHLPPLSSG
AgAbp1
  SPOT peptide array binding signal intensity: 47.5
AgBbc1
  SPOT peptide array binding signal intensity: 1.5
AgBem1-D1
  SPOT peptide array binding signal intensity: 288
AgBzz1-D1
  SPOT peptide array binding signal intensity: 12
AgBzz1-D2
  SPOT peptide array binding signal intensity: 9
AgCyk3
  SPOT peptide array binding signal intensity: ≤ 0
AgFus1
  SPOT peptide array binding signal intensity: 386
AgHof1
  SPOT peptide array binding signal intensity: 291
AgHse1
  SPOT peptide array binding signal intensity: 932
AgLsb1
  SPOT peptide array binding signal intensity: 1.25
AgLsb4
  SPOT peptide array binding signal intensity: 34.5
AgMyo5
  SPOT peptide array binding signal intensity: ≤ 0
AgNbp2
  SPOT peptide array binding signal intensity: 513
AgRvs167
  SPOT peptide array binding signal intensity: 3.5
AgSho1
  SPOT peptide array binding signal intensity: 559
AgSla1-D1-D2
  SPOT peptide array binding signal intensity: ≤ 0
AgSla1-D3
  SPOT peptide array binding signal intensity: 0.5
CaAbp1-D1
  SPOT peptide array binding signal intensity: 613
CaAbp1-D2
  SPOT peptide array binding signal intensity: 330
CaBbc1
  SPOT peptide array binding signal intensity: 55.9
CaBem1-D1
  SPOT peptide array binding signal intensity: 264
CaBzz1-D1
  SPOT peptide array binding signal intensity: 85.8
CaBzz1-D2
  SPOT peptide array binding signal intensity: 49.8
CaCyk3
  SPOT peptide array binding signal intensity: 4
CaFus1
  SPOT peptide array binding signal intensity: 1790
CaHof1
  SPOT peptide array binding signal intensity: ≤ 0
CaHse1
  SPOT peptide array binding signal intensity: 487
CaLsb1
  SPOT peptide array binding signal intensity: 3.75
CaLsb4
  SPOT peptide array binding signal intensity: 728
CaMyo5
  SPOT peptide array binding signal intensity: 36.2
CaNbp2
  SPOT peptide array binding signal intensity: 1410
CaRvs167
  SPOT peptide array binding signal intensity: 53.7
CaRvs167-3
  SPOT peptide array binding signal intensity: 4
CaSho1
  SPOT peptide array binding signal intensity: 1520
CaSla1-D1-D2
  SPOT peptide array binding signal intensity: 396
CaSla1-D3
  SPOT peptide array binding signal intensity: 109
ScAbp1
  SPOT peptide array binding signal intensity: 256
ScBbc1
  SPOT peptide array binding signal intensity: ≤ 0
ScBem1-D1
  SPOT peptide array binding signal intensity: ≤ 0
ScBzz1-D1
  SPOT peptide array binding signal intensity: ≤ 0
ScBzz1-D2
  SPOT peptide array binding signal intensity: ≤ 0
ScCyk3
  SPOT peptide array binding signal intensity: 2.25
ScFus1
  SPOT peptide array binding signal intensity: 424
ScHof1
  SPOT peptide array binding signal intensity: 267
ScHse1
  SPOT peptide array binding signal intensity: 1820
ScLsb1
  SPOT peptide array binding signal intensity: 27.2
ScLsb2
  SPOT peptide array binding signal intensity: 0.5
ScLsb3
  SPOT peptide array binding signal intensity: 357
ScLsb4
  SPOT peptide array binding signal intensity: 163
ScMyo3
  SPOT peptide array binding signal intensity: 10.5
ScMyo5
  SPOT peptide array binding signal intensity: 2
ScNbp2
  SPOT peptide array binding signal intensity: 710
ScPex13
  SPOT peptide array binding signal intensity: 116
ScRvs167
  SPOT peptide array binding signal intensity: 55.6
ScSho1
  SPOT peptide array binding signal intensity: 1410
ScSla1-D1-D2
  SPOT peptide array binding signal intensity: 156
ScSla1-D3
  SPOT peptide array binding signal intensity: 224
SpAbp1-D1
  SPOT peptide array binding signal intensity: 323
SpBbc1
  SPOT peptide array binding signal intensity: 1
SpBzz1-D1
  SPOT peptide array binding signal intensity: 354
SpBzz1-D2
  SPOT peptide array binding signal intensity: 6.38
SpCyk3
  SPOT peptide array binding signal intensity: 1.75
SpHof1
  SPOT peptide array binding signal intensity: 9.5
SpHof1-2
  SPOT peptide array binding signal intensity: 78.8
SpHof1-3
  SPOT peptide array binding signal intensity: 552
SpHse1
  SPOT peptide array binding signal intensity: 1170
SpLsb1
  SPOT peptide array binding signal intensity: 3.38
SpLsb4
  SPOT peptide array binding signal intensity: 904
SpMyo1
  SPOT peptide array binding signal intensity: 28.1
SpNbp2
  SPOT peptide array binding signal intensity: 460
SpPex13
  SPOT peptide array binding signal intensity: 92.5
SpRvs167
  SPOT peptide array binding signal intensity: 119
SpSla1-D1-D2
  SPOT peptide array binding signal intensity: ≤ 0
SpSla1-D3
  SPOT peptide array binding signal intensity: 64.5
